Composite z-score, z-score and composite Z-score data for 6 molecules are collected here from PubChem BioAssay.

The test system of assay [1] is Human papillomavirus type 1a protein E7 (residues 44-93). Put plainly: small molecules binding HPV E7 44-93 – biochemical, small-molecule microarray, residues 44-93, 635 nm fluorescence, primary screen (AID 1108).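 Note: E7 fragment applied at 1 µg/mL in TBST for 1 h at 4 C; score combines spot fluorescence with its signal to noise ratio.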 To be noted: fluorescence 635 nm, higher = more signal.
Assay [2] can be described thus: hepatitis C replication reporter changes, two-sided – Huh7 cells, luciferase reporter, HCV replication inhibitor project, primary screen (AID 1109).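 Note: huh7 hepatoma cells harbouring a luciferase neomycin HCV replicon reporter; luciferase luminescence as measure of HCV replicon replication; test concentration not given here.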 To be noted: Huh7 HCV replicon luciferase reporter, 48 h; higher = more signal.
For assay [3], the target named is Left-right determination factor 2 (Homo sapiens) (UniProt O00292). Put plainly: small molecules binding LEFTY2 protein – biochemical, small-molecule microarray, 635 nm fluorescence scan, primary screen (AID 1110). To be noted: higher = more signal.
Chain of Left-right determination factor 2 (Homo sapiens) (O00292 whole entry, looked up): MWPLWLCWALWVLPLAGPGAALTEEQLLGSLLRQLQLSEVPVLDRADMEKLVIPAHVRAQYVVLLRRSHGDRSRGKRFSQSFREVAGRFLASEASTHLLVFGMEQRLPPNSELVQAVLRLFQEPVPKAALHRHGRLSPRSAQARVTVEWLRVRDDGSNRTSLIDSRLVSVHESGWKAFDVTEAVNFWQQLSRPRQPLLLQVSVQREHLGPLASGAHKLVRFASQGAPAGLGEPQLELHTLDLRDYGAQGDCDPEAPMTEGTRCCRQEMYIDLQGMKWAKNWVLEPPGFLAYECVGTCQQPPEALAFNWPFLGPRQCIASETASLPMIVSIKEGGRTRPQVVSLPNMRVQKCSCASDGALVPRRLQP
Assay [4] deals with Calmodulin-1 (Homo sapiens) (UniProt P0DP23). Briefly: small molecules binding calmodulin-1 with EGTA – biochemical, small-molecule microarray, Cy5-labelled CALM1, profiling panel (AID 1111).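 Note: labelled calmodulin applied in Tris saline Tween buffer holding calcium plus EGTA and DTT.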 As to conditions: Cy5-CALM1 binding fluorescence, higher = more signal.
Assay [5] shares this target. Put plainly: small molecules binding Ca-loaded calmodulin-1 – biochemical, small-molecule microarray, Cy5-labelled CALM1, plus calcium, artefact control for SMM control-protein annotation, profiling panel (AID 1112).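 Note: score merges spot fluorescence with signal to noise from triplicate slides.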 As to conditions: Cy5-CALM1 binding fluorescence, higher = more signal.
A short description of assay [6]: probe aWnt5a binding to arrayed compounds – biochemical, biotinylated probe, 635/667 nm fluorescence, primary screen (AID 1113).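 Note: score merges 667 nm fluorescence intensity with signal-to-noise per printed feature.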 To be noted: small-molecule microarray, higher = more signal.
Assay [7] can be described thus: probe aShh binding to arrayed compounds – biochemical, biotinylated probe, 635/667 nm fluorescence, primary screen (AID 1114).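 Note: probe is biotin-labelled aShh protein from a stem cell growth factor screen; measures binding of labelled protein to compounds printed on the slide; score merges feature fluorescence at 667 nm with signal-to-noise.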 As to conditions: small-molecule microarray, higher = more signal.
Assay [8] can be described thus: probe aNog binding to arrayed compounds – biochemical, biotinylated probe, 635/667 nm fluorescence, primary screen (AID 1115).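 Note: probe is biotinylated aNog protein used at 0.15 µg/mL for 1 h at 4 C; z-score combines 667 nm fluorescence of each spot with its signal to noise.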 To be noted: small-molecule microarray, higher = more signal.
Assay [9] concerns the target Torsin-1A-interacting protein 1 (Homo sapiens) (UniProt Q5JTV8). Briefly: compound microarray binding of lysate hLAP1 – cell lysate, small-molecule microarray, COS7 lysate, 635/667 nm fluorescence, primary screen (AID 1116). As to conditions: 635 nm fluorescence, higher = more signal.
The target in assay [10] is Alpha-bungarotoxin (Bungarus multicinctus) (UniProt P60615). Briefly: compounds binding labelled alpha-BTX control protein – biochemical, small-molecule microarray, Alexa647 label, 635/667 nm fluorescence, artefact control for SMM control protein annotation, profiling panel (AID 1117). To be noted: alpha-BTX-A647 binding fluorescence, higher = more signal.
Chain of Alpha-bungarotoxin (Bungarus multicinctus) (P60615 whole entry, looked up): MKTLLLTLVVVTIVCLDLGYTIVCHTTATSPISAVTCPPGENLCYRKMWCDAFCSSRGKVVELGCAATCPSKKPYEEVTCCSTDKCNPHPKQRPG
The next assay addresses Albumin (Bos taurus) (UniProt P02769). Put plainly: compounds binding labelled BSA control protein – biochemical, small-molecule microarray, Alexa647 label, 635/667 nm fluorescence, artefact control for SMM control protein annotation, profiling panel (AID 1118).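 Note: score merges 667 nm emission intensity and signal-to-noise per printed compound spot.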 As to conditions: BSA-A647 binding, fluorescence 635 nm, higher = more signal.
Assay [11] can be described thus: probe aXIP binding to arrayed compounds – biochemical, NeuroSMM set, 635/667 nm fluorescence, primary screen (AID 1119).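 Note: probe is the protein aXip251-270 applied at 1 µg/mL to compound-printed slides; binding of probe to printed compounds measured as 667 nm fluorescence plus signal to noise.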 To be noted: small-molecule microarray, higher = more signal, called active from +8 up or from −8 down.
Assay [12] can be described thus: probe aNOTCH3 binding on compound microarray – biochemical, small-molecule microarray, 635/667 nm fluorescence, primary screen (AID 1120).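 Note: probe is a biotin-tagged antibody raised against NOTCH3 rather than NOTCH3 protein; score merges spot fluorescence near 667 nm with spot signal to noise.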 As to conditions: higher = more signal.
The nature of assay [13]: probe aNOTCH2 binding on compound microarray – biochemical, small-molecule microarray, 635/667 nm fluorescence, primary screen (AID 1121).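 Note: score merges feature fluorescence read at 667 nm with its signal to noise.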 To be noted: higher = more signal.
Assay [14] concerns the target Carbonic anhydrase 2 (Homo sapiens) (UniProt P00918). Briefly: compounds binding carbonic anhydrase 2 – biochemical, small-molecule microarray, Alexa647-labelled CAII, profiling panel (AID 1122). To be noted: CAII-A647 binding fluorescence, higher = more signal.
Assay [15] in a line: COS7 lysate on small-molecule microarray, probe aHis, 635 nm (AID 1123).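 Note: z-score combines 667nm fluorescence intensity with signal-to-noise per printed compound spot.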 To be noted: COS7 cell lysate, fluorescence, higher = more signal.
Assay [16] in a line: probe aLAP1 signal on lysate-treated microarray – cell lysate, small-molecule microarray, COS7 lysate, primary screen (AID 1124).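 Note: lysate comes from COS7 cells expressing LAP1 and is applied at 0.3 µg/mL; score merges spot fluorescence near 667 nm with signal-to-noise over triplicate slides.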 To be noted: probe aLAP1, fluorescence, higher = more signal.
The subject of a further assay is Sam68 (KHDRBS1). Put plainly: compounds binding KHDRBS1 protein – biochemical, small-molecule microarray, 635 nm fluorescence, primary screen (AID 1125).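 Note: score merges 667 nm channel intensity with signal to noise over triplicate slides.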 To be noted: higher = more signal.
The test system of assay [17] is Chordin-like protein 2 (CHRDL2). Briefly: compounds binding chordin-like 2 – biochemical, small-molecule microarray, 635 nm fluorescence, primary screen (AID 1126).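 Note: printed compound slides probed with Chrdl2 protein at 4 µg/mL for 1 h at 4 C; score merges 667 nm emission intensity with signal to noise over three replicate slides.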 To be noted: fluorescence 635 nm, higher = more signal.
Assay [18] addresses Concanavalin-A (Canavalia ensiformis) (UniProt P02866). Put plainly: compounds binding concanavalin A lectin – biochemical, small-molecule microarray, Alexa647 label, 635 nm, artefact control for SMM control protein annotation, primary screen (AID 1127).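 Note: z combines 667 nm emission intensity with signal-to-noise across three replicate slides.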 To be noted: ConA-A647 binding fluorescence, higher = more signal.

Active and inactive are the calls of the source.

Chain of Albumin (Bos taurus) (P02769 whole entry, looked up): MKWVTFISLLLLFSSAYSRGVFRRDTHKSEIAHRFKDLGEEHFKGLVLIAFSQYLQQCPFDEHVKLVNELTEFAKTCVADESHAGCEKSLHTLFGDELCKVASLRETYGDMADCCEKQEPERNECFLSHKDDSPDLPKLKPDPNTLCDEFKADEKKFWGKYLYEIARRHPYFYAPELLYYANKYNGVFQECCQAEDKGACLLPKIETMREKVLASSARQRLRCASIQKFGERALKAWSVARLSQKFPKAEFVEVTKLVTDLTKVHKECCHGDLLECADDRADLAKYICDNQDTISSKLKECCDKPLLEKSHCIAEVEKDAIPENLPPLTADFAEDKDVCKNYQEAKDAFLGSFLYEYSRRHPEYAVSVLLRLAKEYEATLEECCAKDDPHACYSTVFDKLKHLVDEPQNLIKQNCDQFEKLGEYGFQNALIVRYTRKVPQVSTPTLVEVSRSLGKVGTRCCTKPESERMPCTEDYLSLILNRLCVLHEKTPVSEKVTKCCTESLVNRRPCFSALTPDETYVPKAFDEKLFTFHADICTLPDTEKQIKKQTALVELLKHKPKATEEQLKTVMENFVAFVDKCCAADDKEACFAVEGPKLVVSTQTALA
Chain of Torsin-1A-interacting protein 1 (Homo sapiens) (Q5JTV8 whole entry, looked up): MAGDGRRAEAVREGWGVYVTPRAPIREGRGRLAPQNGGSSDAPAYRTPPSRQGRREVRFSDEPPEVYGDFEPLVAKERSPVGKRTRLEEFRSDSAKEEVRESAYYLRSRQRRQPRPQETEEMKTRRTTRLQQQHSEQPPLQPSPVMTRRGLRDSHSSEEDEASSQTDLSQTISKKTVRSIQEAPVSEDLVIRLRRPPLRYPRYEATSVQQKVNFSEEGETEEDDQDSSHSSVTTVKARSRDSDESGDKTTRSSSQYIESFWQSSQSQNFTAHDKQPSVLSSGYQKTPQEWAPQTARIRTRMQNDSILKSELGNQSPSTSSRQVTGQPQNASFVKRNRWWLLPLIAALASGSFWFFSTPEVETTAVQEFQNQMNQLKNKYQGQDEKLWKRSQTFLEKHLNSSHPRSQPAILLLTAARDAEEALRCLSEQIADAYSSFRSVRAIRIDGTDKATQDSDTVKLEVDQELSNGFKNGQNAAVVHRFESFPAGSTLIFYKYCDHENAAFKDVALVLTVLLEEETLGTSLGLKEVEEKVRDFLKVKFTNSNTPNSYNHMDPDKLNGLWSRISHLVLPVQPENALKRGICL
Chain of Concanavalin-A (Canavalia ensiformis) (P02866 whole entry, looked up): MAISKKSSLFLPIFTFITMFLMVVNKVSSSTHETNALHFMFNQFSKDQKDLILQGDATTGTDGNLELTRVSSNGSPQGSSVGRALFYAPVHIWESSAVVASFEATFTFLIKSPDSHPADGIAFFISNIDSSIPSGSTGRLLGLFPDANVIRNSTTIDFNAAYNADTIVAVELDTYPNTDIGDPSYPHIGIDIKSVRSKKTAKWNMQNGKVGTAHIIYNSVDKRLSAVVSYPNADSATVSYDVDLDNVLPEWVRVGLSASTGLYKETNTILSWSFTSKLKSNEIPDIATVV

As to `COCCOC(=O)N1C(=O)[C@@]2(c3cc(C#CC4=CCCCC4)ccc31)[C@H](c1ccc(OCCO)cc1)N1[C@H](c3ccccc3)[C@H](c3ccccc3)OC(=O)[C@H]1[C@@H]2C(=O)N1CCCCCCC1`, the composite z-score in assay [1] turned out to be 0.67; in assay [3], 0.853; in assay [4], 0.643; in assay [5] it was 0.758; in assay [6], 0.267; in [7] it was 1.44. Besides, the composite z-score in assay [8] was found to be 1.33; in [9] it was 1.91; in assay [10], 1.9; with Albumin (Bos taurus) it was 0.263; in [12], 0.809; in assay [13], 0.0784. The composite z-score in [14] was 0.623; in assay [15], 2.41; in assay [16], 0.903; in the assay with Sam68 (KHDRBS1), 1.3; in assay [17], 0.91; in assay [18] it was 1.11. This molecule yielded a z-score in assay [2] of -1.13. In addition, the composite Z-score in [11] was 2 (inactive).
For the molecule `CCCC=C(CCC)[C@@H](NC(=O)c1ccccc1)c1ccc(C(=O)OC)cc1`, the composite z-score in assay [1] was 0.882; in assay [3] it was 0.898; in assay [4], -0.271; in assay [5], -0.52; in [6] it was 0.732; in assay [7], 0.318. Moreover, the composite z-score in assay [8] is 1.71; in assay [9], -0.171; in assay [10], 0.303; in the assay with Albumin (Bos taurus) it was -0.122; in assay [12] it was 1.21; in assay [13], -0.166. The composite z-score in [14] turned out to be 0.526; in assay [15], 1.77; in assay [16], 0.0914; with Sam68 (KHDRBS1), 0.823; in assay [17], 0.308; in assay [18], 0.711. The z-score in assay [2] was -1.32. For the same molecule, the composite Z-score in [11] was -0.222 (inactive).
In the case of `CN(C)C(=O)[C@]1(Cc2ccccc2CN=[N+]=[N-])N=C(c2ccc(OCCCO)cc2)O[C@@H]1c1ccccc1N=[N+]=[N-]`, the composite z-score is 1.44 in assay [1]; -0.472 in assay [3]; 1.71 in [4]; 0.422 in assay [5]; -0.0161 in assay [6]; 0.0639 in assay [7]. In addition, the composite z-score is 0.526 in assay [8]; 0.609 in assay [9]; 1.14 in [10]; 0.873 with Albumin (Bos taurus); -0.155 in assay [12]; -0.153 in assay [13]. Further, the composite z-score in [14] is 0.58; in [15], 2.68; in [16], -0.339; with Sam68 (KHDRBS1), 1.3; in assay [17], -0.534; in [18], 1.07. Besides, in [2], the z-score was -1.6. For the same molecule, the composite Z-score in [11] is -0.118 (inactive).
For the molecule `Cc1ccc(S[C@]2(C(=O)NC3CC3)CC(=O)N(Cc3cc(C(F)(F)F)cc(C(F)(F)F)c3)[C@@H]2c2ccc(CO)cc2I)cc1`, the composite z-score in assay [1] was 0.769; in [3] it was -0.175; in [4], 0.102; in assay [5], -0.213; in [6], 0.472; in [7] it was -0.19. The composite z-score was 1.65 in [8]; 0.0541 in assay [9]; 0.665 in [10]; 0.0876 in the assay with Albumin (Bos taurus); -0.512 in assay [12]; 0.381 in [13]. Moreover, the composite z-score worked out at 0.554 in assay [14]; 1.18 in [15]; 0.959 in [16]; 0.964 in the assay with Sam68 (KHDRBS1); 0.452 in [17]; 1.07 in assay [18]. This molecule also displayed a z-score in [2] of -1.67. Besides, the composite Z-score in assay [11] is 0.193 (inactive).
For `CC(C)CNC(=O)[C@@H]1c2ccccc2C(=O)N(CC23CC4CC(CC(C4)C2)C3)[C@H]1c1ccc(CO)cc1`, the composite z-score in assay [1] was 1.34; in assay [3] it was 0.0408; in assay [4] it was 0.725; in assay [5], 0.769; in assay [6], -0.0685; in assay [7] it was 0.14. Moreover, the composite z-score in assay [8] is -0.436; in [9], 0.862; in assay [10] it was 1.15; with Albumin (Bos taurus), 0.486; in [12], -0.004; in assay [13], -0.14. In addition, the composite z-score is 0.132 in assay [14]; 1.74 in assay [15]; 0.0747 in assay [16]; 0.985 in the assay with Sam68 (KHDRBS1); -0.284 in [17]; 1.07 in [18]. In addition, the z-score in [2] was -1.05. Further, the composite Z-score in [11] is 0.642 (inactive).
`C=CCC(OC(C)=O)[C@@H]1[C@@H](N(Cc2ccc(-c3cccc(C(F)(F)F)c3)o2)C(=O)Cc2ccc(OC)cc2)c2cc(OCCCO)ccc2N1C(=O)c1ccc2ccccc2n1` (stereo not given in full): the composite z-score in assay [1] is -0.551; in assay [3] it was -0.323; in [4] it was -0.698; in assay [5], -0.605; in [6], -0.0017; in [7], -0.0904. For the same molecule, the composite z-score is 0.227 in [8]; -0.366 in assay [9]; -0.362 in assay [10]; -0.739 with Albumin (Bos taurus); -0.0311 in [12]; -0.0956 in [13]. Moreover, the composite z-score in [14] was -0.165; in assay [15], 0.516; in assay [16], -0.136; with Sam68 (KHDRBS1) it was -1.29; in [17], 0.763; in [18], -0.388. The same molecule registered a z-score in assay [2] of 0.185. Moreover, the composite Z-score in [11] was -0.117 (inactive).
